Measurements published in PubChem BioAssay (NCATS).
Records with an inconclusive call do not appear. Calls follow the shape of the full dose curve. Peptide text beside a SMILES is read from it.

experiment: S16 Schwann cell PMP22 intronic element beta-lactamase assay (AID 624044); conditions: S16 rat Schwann cells, PMP22 element beta-lactamase FRET, 24 h; series mostly up to 17.1 µM; ratio activity, negative = inhibition: at the top concentration; also: nearly all actives have a fitted effect of over 15% in size
Excerpt: Description: Charcot-Marie-Tooth-Association [CMTA] National Center for Advancing Translational Sciences [NCATS] Charcot-Marie-Tooth (CMT) disease was first characterized by Jean-Martin Charcot and Pierre Marie in France and, independently, by Howard Henry Tooth in England in 1886. CMT is one of the most common inherited neurological diseases, affecting approximately 1 in 2,500 Americans. […] The most prevalent type of CMT is known as CMT1A and caused by a duplication of the PMP22 gene which leads to over-expression of this protein. PMP22 is a glycosylated intrinsic membrane protein accounting for 2-5% of the myelin protein content, and its over-expression results in demyelination and subsequently axonal loss. A pair of cellular transcription-based assays was developed in the S16 rat Schwann cell lines (Hai, M., et al., 2002) stably transfected with orthogonal reporters - firefly luciferase (Fluc) and beta-lactamase (beta-Lac) - whose expression is driven by an intronic regulatory element of the PMP22 gene (Jones, E.A., et al., 2011) to recapitulate endogenous expression of PMP22. The current assay employs Blac as a reporter of PMP22 expression. A comprehensive library of approved drugs, the NCGC Pharmaceutical Collection (Huang, R., et al., 2011), was screened in the cross-validating platform of the orthogonal reporter assays to identify drug modulators inhibitory towards PMP22 expression. A set of counter-screens was devised to address non-specific activity of the library. An ATP-dependent CellTiter-Glo assay (developed by Promega Corp) was utilized to control cell viability. In addition, biochemical Fluc enzyme assay was performed to assess direct inhibition of the Fluc enzymatic activity. References Hai, M., Muja, N., DeVries, G.H., Quarles, R.H. and Patel, P.I. Comparative analysis of Schwann cell lines as model systems for myelin gene transcription studies. J Neurosci Res, 2002. 69(4): pp 497-508 Huang, R., Southall, N., Wang, Y., Yasgar A., Shinn P., Jadhav, A. , Nguyen, D.-T. and Austin, C.P., The NCGC pharmaceutical collection: a comprehensive resource of clinically approved drugs enabling repurposing and chemical genomics. Sci Transl Med, 2011. 3(80): p. 80ps16.
S16 Schwann cell PMP22 intronic element beta-lactamase assay The beta-Lac-expressing S16 cells were seeded in black clear-bottom 1536 well plates at between 500-750 cells/6uL in DMEM medium containing 10% FBS, w/o phenol red. After overnight incubation at 37 degree Celsius/5% C02, 23 nL of compounds or DMSO were delivered to each well using a pin tool, followed by 24h-incubation at 37 degree Celsius/5% C02. Then one microl of LiveBLAzer FRET B/G detection mix (Invitrogen) was added to each well. An EnVision plate reader (PerkinElmer) was used to detect the dual beta-Lac output composed of fluorescence at 460nm for beta-Lac expression and FRET at 535nm for cell viability. The % signal at 535 nm was scaled to a full range of DMSO and zero and then normalized using the maximum response observed in the screen as 100% activity. The % signal at 460nm was normalized to the average readings of potassium clavulanate (a positive control) - treated cells relative to DMSO-treated cells (0% Activity). The concentration-effect curves were then classified based on curve quality (r2), response magnitude and degree of measured activity.

Ratio activity, negative = inhibition, inactive:
CC(=O)OCC(=O)[C@@]12OC3(CCCC3)OC1CC1C3CCC4=CC(=O)C=C[C@@]4(C)[C@]3(F)C(O)C[C@]12C (stereo not given in full) -21.1% [at 38.3 µM]
C[C@@H]1C[C@H]2[C@@H]3C[C@H](F)C4=CC(=O)C=C[C@@]4(C)[C@]3(F)[C@H](O)C[C@]2(C)[C@@]1(O)C(=O)CO -14.8%
COC(=O)C(Cc1ccccc1)NC(=O)C(N)CC(=O)O (stereo not drawn) (H-Asp-Phe-OMe; configuration not given here) 5.48% [at 38.3 µM]
CN(C)CCc1c[nH]c2ccc(CC3COC(=O)N3)cc12 (stereo not given) -2.36% [at 38.3 µM]
CCC(C)C(=O)OC1CC(O)C=C2C=CC(C)C(CCC(O)CC(O)CC(=O)O)C21 (stereo not given) -2.07% [at 38.3 µM]
CC[C@H]1NC(=O)c2cc(S(N)(=O)=O)c(Cl)cc2N1 -8.6%
CC1(C)O[C@@H]2C[C@H]3[C@H]4C[C@H](F)C5=CC(=O)CC[C@]5(C)[C@@H]4[C@H](O)C[C@]3(C)[C@]2(C(=O)CO)O1 1%
CCC(=O)O[C@@H]1[C@H](C)O[C@H](O[C@H]2[C@@H](N(C)C)[C@H](O)[C@@H](O[C@@H]3[C@@H](CC=O)C[C@@H](C)[C@@H](O)/C=C\C=C/C[C@@H](C)OC(=O)C[C@@H](OC(=O)CC)[C@H]3OC)O[C@H]2C)C[C@]1(C)O 2.18%
Cc1cccc(CN2CCN([C@@H](c3ccccc3)c3ccc(Cl)cc3)CC2)c1 -17.1%
CN[C@H]1[C@@H](O)[C@@H](NC)[C@@H]2O[C@@]3(O)C(=O)C[C@@H](C)O[C@H]3O[C@H]2[C@H]1O 2.89%
CC(=O)O[C@]1(C(C)=O)CC[C@@H]2[C@@H]3C=C(C)C4=CC(=O)CC[C@@]4(C)[C@H]3CC[C@]21C 9.68%
CCC(CCC(C)C1CCC2C3CC=C4CC(O)CC[C@@]4(C)C3CC[C@@]12C)C(C)C (stereo not given in full) 10.3% [at 38.3 µM]
C=Cc1c(C)/c2[n-]/c1=C\c1[n-]c(c(CC)c1C)/C=c1\[n-]c3c(c1C)C(=O)C(C(=O)[O-])C=3c1[n-]c(c(C)c1CCC(=O)[O-])\C=2.[Cu].[Na+].[Na+] (stereo not given) -0.471% [at 38.3 µM]
C[C@]1(c2ccccc2)OC(C(=O)O)=CC1=O 5.72% [at 38.3 µM]
COc1ccc(C[C@@](C)(N)C(=O)O)cc1OC -3.71%
CC(=O)N[C@H](CC(C)C)C(=O)O 0.444% [at 38.3 µM]
C[C@H](Oc1ccccc1)C(=O)N[C@@H]1C(=O)N2[C@@H]1SC(C)(C)[C@@H]2C(=O)O 3.01%
CO[C@]1(NC(=O)[C@H](C(=O)O)c2ccc(O)cc2)C(=O)N2C(C(=O)O)=C(CSc3nnnn3C)CO[C@H]21 1.42%
CC(C)(C)NC[C@H](O)COc1cccc2c1C[C@@H](O)[C@@H](O)C2 2.95%
C#C[C@]1(O)CC[C@@H]2[C@H]3CCC4=CCCC[C@@H]4[C@@H]3CC[C@@]21C -21.3%
CC1(C)S[C@H]2C(NC(=O)[C@@H](N)c3ccc(O)cc3)C(=O)N2[C@@H]1C(=O)O (stereo not given in full) 3.01% [at 38.3 µM]
CN(C)CCn1nnnc1SCC1=C(C(=O)O)N2C(=O)[C@@H](NC(=O)Cc3csc(N)n3)[C@@H]2SC1 0.118%
Cc1ccc2c(c1)c1c3n2CCN[C@H]3CCC1 1.9% [at 38.3 µM]
NC[C@@H]1O[C@H](O[C@@H]2[C@H](O[C@@H]3O[C@H](CO)[C@@H](O)[C@@H]3O)[C@@H](O)[C@@H](N)C[C@H]2N)[C@@H](N)[C@H](O)[C@@H]1O -0.871%
N[C@@H]1C(O)OC(CO)C(O)C1O (stereo not given in full) -1.78% [at 38.3 µM]
CC(=O)[C@@]1(O)CC[C@H]2[C@H]3C[C@@H](C)C4=CC(=O)C=C[C@]4(C)[C@@]3(F)[C@@H](O)C[C@]21C 4.31%
CN1CCO[C@H](c2ccccc2)c2ccccc2C1 -4.08%
C[C@]12C=CC(=O)C=C1CCC1C2C(O)C[C@]2(C)C1CC[C@]2(O)C(=O)CO (stereo not given in full) -12.1% [at 38.3 µM]
CC1C2CCC3C4CC=C5CC(N(C)C)CC[C@@]5(C)C4CC[C@@]32CN1C (stereo not given in full) -0.38% [at 38.3 µM]
COc1ccc2c(c1)N(C[C@@H](C)CN(C)C)c1ccccc1S2 -3.13%
CC(=O)O[C@H]1C[C@@]2(C)[C@H](C[C@@H](O)[C@H]3[C@@]4(C)CC[C@@H](O)[C@@H](C)[C@H]4CC[C@@]32C)C1=C(CCC=C(C)C)C(=O)O 0.856% [at 38.3 µM]
CCOC(=O)O[C@@H](C)OC(=O)[C@@H]1N2C(=O)[C@@H](NC(=O)[C@@H](N)c3ccccc3)[C@H]2SC1(C)C -11.9%
CC(=O)OC1CCC2C3CCc4cc(O)ccc4C3CCC12C (stereo not given) -13% [at 38.3 µM]
CC(=O)O[C@@]1(C(C)=O)CCC2C3CC(C)C4=CC(=O)CC[C@@]4(C)C3CC[C@]21C (stereo not given in full) 6.91% [at 38.3 µM]
Nc1nc2ncc(CNc3ccc(C(=O)NC(CCC(=O)O)C(=O)O)cc3)nc2c(=O)[nH]1 (stereo not given) 1.64% [at 38.3 µM]
CCN[C@@H]1C[C@H](N)[C@H](O[C@H]2OC(CN)=CC[C@H]2N)[C@@H](O)[C@H]1O[C@H]1OC[C@@](C)(O)[C@@H](NC)[C@@H]1O 11.4% [at 38.3 µM]
CCCC(=O)O[C@]1(C(=O)CO)CCC2[C@@H]3CCC4=CC(=O)CC[C@]4(C)C3C(O)C[C@]21C (stereo not given in full) -2.08% [at 38.3 µM]
NC(=O)N[C@H]1NC(=O)NC1=O 5.69%
CC1(C)SC2C(N3C(=O)C(c4ccccc4)NC3(C)C)C(=O)N2C1C(=O)O (stereo not given) 4.37% [at 38.3 µM]
O=C(Nc1ccccc1)OC[C@H](CN1CCCCC1)OC(=O)Nc1ccccc1 2.71%
